Test results as given in PubChem BioAssay (NCI).
Compounds without any hit were thinned out: in the full panel of roughly 83,000, 20% have a hit.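 48-hour exposure, single concentration, 96-well plates; percent growth endpoint where 0 means no net growth. Active: below 10.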 Values without a mark were called inactive. Active and inactive are the calls of the source.

Tests used:
Assay in all cases: NCI-60 one-dose screen, 48 h (100 = growth as untreated, 0 = no growth, -100 = all killed)
T-47D breast = details: 10 µM
BT-549 breast = details: 10 µM unless noted
MDA-MB-435 melanoma = details: 10 µM unless noted
SW-620 colon = details: 10 µM unless noted
MCF7 breast = details: 10 µM unless noted
HCT-116 colon = details: 10 µM unless noted
HCC-2998 colon = details: 10 µM unless noted
KM12 colon = details: 10 µM unless noted

Row | Compound | growth (T-47D breast) | growth (BT-549 breast) | growth (MDA-MB-435 melanoma) | growth (SW-620 colon) | growth (MCF7 breast) | growth (HCT-116 colon) | growth (HCC-2998 colon) | growth (KM12 colon)
1 | COc1cc(CNCCN2C(=O)c3ccc4c5c(ccc(c35)C2=O)C(=O)N(CCNCc2cc(OC)c(OC)c(OC)c2)C4=O)cc(OC)c1OC | -56.2% (active) | -93.8% (active) | -63.4% (active) | -87.3% (active) | -59.4% (active) | -99.7% (active) | -100% (active) | -92.5% (active)
2 | Cc1nc2cc(Nc3nc(Nc4ccc(F)cc4)nc(N4CCCC4)n3)ccc2n1Cc1ccccc1 | -31.3% (active) | -14% (active) | -74.2% (active) | -53.8% (active) | 3.05% (active) | -79.3% (active) | -59.2% (active) | -73.4% (active)
3 | O=C(Nc1nc2ccccc2[nH]1)C(=O)Nc1nc2ccccc2[nH]1 | 95.4% | 108% | 101% | 102% | 83.9% | 103% | 107% | 101%
4 | O=C(Nc1ccc(Cl)c(Cl)c1)NC(CO)(CO)CO | 96% | 93.8% | 95.8% | 101% | 97.4% | 101% | 102% | 97.7%
5 | COc1ccc(NC(=O)c2ccc3c(c2)nc(-c2ccc(Cl)cc2)n3-c2cc(C(C)(C)C)[nH]n2)cc1 | 74.5% | 81.3% | 88.9% | 104% | 83% | 80.7% | 112% | 84%
6 | COC(=O)[C@@H]1CCCN1C(=O)[C@@H]1CCCN1C(=O)[C@@H](Cc1c[nH]c2ccccc12)NC(=S)Nc1cc(C(F)(F)F)cc(C(F)(F)F)c1 | 32.8% | 82.4% | 5.44% (active) | 50.3% | 25.9% | 34% | 35.4% | 66.2%
7 | COC(=O)c1cc(-c2ccc(C)cc2)n(C(=O)CSc2nc3sc(C(N)=O)c(C)c3c(=O)n2Cc2ccccc2)n1 | 95.1% | 96.1% | 104% | 105% | 90.2% | 92% | 108% | 100%
8 | O=C(O)C[C@H](O)C[C@H](O)/C=C/c1c(C2CC2)nc2ccccc2c1-c1ccc(F)cc1 | 95.9% | 75.1% | 93.9% | 83.3% | 96.3% | 63.3% | 99% | 102%
9 | O=C1CCC(N2Cc3c(C#CCCCNC(=O)c4cc5c(o4)C(=O)c4ccccc4C5=O)cccc3C2=O)C(=O)N1 (configuration not stated) | 7.33% (active) | -94.8% (active) | -94.5% (active) | -34.7% (active) | -68.6% (active) | -25.5% (active) | -64.1% (active) | -1.98% (active)
10 | COc1cc(C2C3=C(COC3=O)N(CCO)c3cc4c(cc32)OCO4)cc(OC)c1O (configuration not stated) | 35.3% | 59.9% | -39.6% (active) | 14.8% | 19.6% | 16.7% | 28.4% | 20.9%
11 | COc1ccccc1CNCCCCCCCCCCCCN1C(=O)c2ccc3c4c(ccc(c24)C1=O)C(=O)N(CCCCCCCCCCCCNCc1ccccc1OC)C3=O | 119% | 70.5% | 58% | 74.1% | 26.7% | -43% (active) | 80.9% | 46.6%
12 | O=C1/C(=C/c2ccc(Cl)cc2)N=C(c2ccccc2)N1CCc1cccs1 | 97.7% | 59.8% | 53.2% | 51.3% | 15.7% | 28.5% | 25.4% | 99.2%
13 | O=C1C=CC(=O)N1CCCCCCCCCCN1C(=O)C=CC1=O | 77.9% | 101% | 68.6% | 4.62% (active) | 82.7% | 32.9% | 90.7% | 86.2%
14 | Cc1cc(=O)c2c(C)ccc(C)c2[nH]1 | 96.1% | 123% | 104% | 104% | 93.5% | 96.3% | 91.2% | 130%
